These results are taken from PMC10668032, “Altered binding affinity of SIX1-Q177R correlates with enhanced WNT5A and WNT pathway effector expression in Wilms tumor”.

Over roughly 33,000 sequences, “e-score” has its median near -0.05; the highest 2% begin near 0.38. The sample holds the highest values, similar sequences and a random draw of the others, so the mix is not that of the screen.

This assay has as its target T1, SIX1-Q177R homeodomain (human, UniProt Q15475 108-198, Q177R).
T1 sequence: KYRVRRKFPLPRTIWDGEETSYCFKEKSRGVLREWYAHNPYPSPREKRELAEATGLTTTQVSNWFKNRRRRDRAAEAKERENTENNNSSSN
As to the kind of experiment: universal protein binding microarray; Universal all-10-mer PBM (8x60K, AMADID 030236), 300 nM GST-tagged protein, Alexa Fluor 488 anti-GST; buffer, salt, pH and temperature not stated (as in Berger); high values mean tight binding. The conditions noted are these: protein: ivt; tags: N-terminal GST; dsDNA, one strand shown. The method in brief:
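After in vitro transcription/translation, GST-tagged homeodomains were quantified against a recombinant GST standard curve by anti-GST western blot. They were then placed in duplicate at 300 nM final concentration on universal 'all 10-mer' protein binding microarrays of 8×60K format.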
Regarding CAACACTC, the binding signal is 0.36 ± 0.00549 E-score.

CGTAACAC: the binding signal stood at 0.4096 ± 0.00185 E-score.

Turning to ACGTGTGG, the binding signal was determined as 0.218 ± 0.0138 E-score.

With AAGGTGCA, the binding signal is 0.222 ± 0.0217 E-score.

On to AGTGTGGG, for which the binding signal was determined as 0.192 ± 0.0212 E-score.

For the sequence AACACGAC, the binding signal turned out to be 0.373 ± 0.0147 E-score.

AGGGTGCG: the binding signal was 0.226 ± 0.0208 E-score.

For CGTGTTTC, the binding signal came to 0.339 ± 0.0138 E-score.

For ACCGTGTA, the binding signal was found to be 0.4376 ± 0.00046 E-score.

For ACACGCCA, the binding signal came to 0.381 ± 0.0176 E-score.

In the case of CTGTTACA, the binding signal came to 0.238 ± 0.0173 E-score.

AAGGAGTA: the binding signal was 0.158 ± 0.0662 E-score.

For CCCCTAAG, the binding signal was 0.172 ± 0.0119 E-score.

With ACGGTGTC, the binding signal came to 0.4875 ± 0.00246 E-score.

In the case of CAGTGTGA, the binding signal amounted to 0.306 ± 0.0246 E-score.

For GCACCGAC, the binding signal came to 0.225 ± 0.017 E-score.

Consider GTTCGGGA, for which the binding signal worked out at 0.15 ± 0.0437 E-score.

Regarding TATATATA, the binding signal was 0.181 ± 0.042 E-score.

With CGGGTTCA, the binding signal is 0.175 ± 0.04 E-score.

Regarding CGGGAACA, the binding signal worked out at 0.157 ± 0.0155 E-score.

Consider GACACGTC, for which the binding signal turned out to be 0.381 ± 0.00585 E-score.

On to AAAGTGTG, for which the binding signal is 0.184 ± 0.0165 E-score.

Turning to AACACGCC, the binding signal is 0.366 ± 0.013 E-score.

Consider CGCTACAC, for which the binding signal stood at 0.4023 ± 0.0021 E-score.

Regarding ACCTGTAT, the binding signal came out at 0.17 ± 0.00632 E-score.

Turning to GAGTTAAC, the binding signal was 0.171 ± 0.00701 E-score.

Turning to CCGGTATC, the binding signal is 0.284 ± 0.0126 E-score.

Turning to CAGAAGGG, the binding signal came out at 0.157 ± 0.0162 E-score.

As for ACTCTACC, the binding signal stood at 0.151 ± 0.0299 E-score.

For GACCCCAC, the binding signal came out at 0.2185 ± 0.00167 E-score.

On to CCAGAACA, for which the binding signal was 0.261 ± 0.00433 E-score.

Regarding CTAGTGTA, the binding signal came out at 0.391 ± 0.0289 E-score.

With TCACAACA, the binding signal turned out to be 0.195 ± 0.0326 E-score.

On to ATGCCAAG, for which the binding signal came out at 0.162 ± 0.0414 E-score.

Turning to AGTACCCC, the binding signal stood at 0.2867 ± 0.00256 E-score.

In the case of AGTGTTTG, the binding signal amounted to 0.336 ± 0.0138 E-score.

For AAGGTGGT, the binding signal came out at 0.151 ± 0.00564 E-score.

With GTGTACTA, the binding signal is 0.438 ± 0.0127 E-score.

On to GGTAAACA, for which the binding signal stood at 0.188 ± 0.00443 E-score.

On to GGGTCGGA, for which the binding signal stood at 0.227 ± 0.0525 E-score.

For the sequence CATGTGTA, the binding signal worked out at 0.2594 ± 0.00165 E-score.

For ACACCCAT, the binding signal was found to be 0.458 ± 0.00543 E-score.

For CTACGACA, the binding signal amounted to 0.172 ± 0.0171 E-score.

Turning to GGAGTACC, the binding signal amounted to 0.218 ± 0.0355 E-score.

With CCCCTCGC, the binding signal turned out to be 0.169 ± 0.0263 E-score.

As to ACACACGT, the binding signal came out at 0.27 ± 0.0195 E-score.

For the sequence CGGGTCAA, the binding signal was determined as 0.2 ± 0.04 E-score.

Regarding CGAGTATC, the binding signal turned out to be 0.158 ± 0.0391 E-score.

As to ATACCTAG, the binding signal stood at 0.196 ± 0.0172 E-score.

Take GTGTTGGA: the binding signal is 0.414 ± 0.0127 E-score.

For GGATAACA, the binding signal was found to be 0.204 ± 0.00942 E-score.

Regarding ACCCGCGT, the binding signal is 0.229 ± 0.0104 E-score.

On to ACCCTGGG, for which the binding signal was 0.238 ± 0.00896 E-score.

Consider ATCGACAC, for which the binding signal stood at 0.436 ± 0.0239 E-score.

As to ATTAAAAC, the binding signal worked out at 0.158 ± 0.019 E-score.

On to ACACGGTG, for which the binding signal was 0.438 ± 0.00996 E-score.

CGGTGCAA: the binding signal stood at 0.259 ± 0.00579 E-score.

ACTCCACA: the binding signal stood at 0.206 ± 0.00721 E-score.

For the sequence GTAAACAC, the binding signal amounted to 0.375 ± 0.00722 E-score.

For AAACACTC, the binding signal stood at 0.321 ± 0.0305 E-score.

As for GGGATCCA, the binding signal was determined as 0.211 ± 0.0194 E-score.

On to ACCGACCC, for which the binding signal worked out at 0.192 ± 0.0372 E-score.

As to CACCTCTA, the binding signal came to 0.295 ± 0.0114 E-score.

Regarding ACACTTCA, the binding signal came out at 0.313 ± 0.047 E-score.

As to ACACCATC, the binding signal stood at 0.4671 ± 0.000891 E-score.

GGTCCGGA: the binding signal was 0.161 ± 0.0425 E-score.

As to GAATACAC, the binding signal was determined as 0.408 ± 0.0236 E-score.

For the sequence GGTGCTCA, the binding signal amounted to 0.25 ± 0.046 E-score.

As to GTACACAC, the binding signal came out at 0.355 ± 0.0185 E-score.

As to CCTTGACC, the binding signal came to 0.172 ± 0.00687 E-score.

ACTTACCC: the binding signal is 0.186 ± 0.0205 E-score.

CACACGCC: the binding signal is 0.252 ± 0.0122 E-score.

Regarding CACGGCTA, the binding signal was 0.182 ± 0.0377 E-score.

Take AACACACA: the binding signal came to 0.262 ± 0.0517 E-score.

In the case of AATTGGTG, the binding signal was found to be 0.221 ± 0.00776 E-score.

Consider CGGCTACG, for which the binding signal was found to be 0.164 ± 0.00561 E-score.

For GCGTGTCA, the binding signal came to 0.4332 ± 0.000573 E-score.

Take CACCCTCA: the binding signal was found to be 0.264 ± 0.0103 E-score.

For ACACGTTC, the binding signal was 0.276 ± 0.0481 E-score.

In the case of ACGAGGTG, the binding signal is 0.251 ± 0.0125 E-score.

CAAGGATA: the binding signal is 0.184 ± 0.029 E-score.

With AGCACGGG, the binding signal stood at 0.155 ± 0.00564 E-score.

AGTACCCA: the binding signal stood at 0.175 ± 0.0132 E-score.

For CGTATGAC, the binding signal came out at 0.199 ± 0.0291 E-score.

Regarding ACGCCGTG, the binding signal was determined as 0.185 ± 0.00332 E-score.

With GAGTCAGA, the binding signal stood at 0.21 ± 0.0213 E-score.
